Sampled rows, rich in hits. Any-hit rate of the full collection: about 1.8%.
Akt phos inh: blocks phosphorylation of Akt; Neuro2A IGF-stimulated pAkt S473 HTRF, 20 min; active compounds read low; activity change, % for hits at 50 µM; 360,000 tested, 0.32% active; AID 651550; in the data active = activity change below about -80%; inconclusive = mostly about -51% to -80%; also: % is scaled to controls: 0 for no effect and ±100 for the full control effect
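Neuro2A cells (4,500/well, DMEM with 0.5% FBS) were treated with compound at a single 50 µM final concentration, stimulated with 6 nM IGF for 20 min at 37 °C, and lysed. Phospho-Akt Ser473 was read by HTRF as 665/615 ratio ×10^4.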
AT treatment: potential ataxia-telangiectasia treatment; F2112 A-T fibroblasts, KAP-1 phosphorylation AlphaLISA; neocarzinostatin DNA damage 30 min before lysis; Potency, µM (highest dose often 57.5 µM), inactives show top-dose activation, usual class: activators; 320,000 tested, 0.19% active; also: potency is read from the fitted curve at half-maximal effect; % of control where 0% means no effect; nearly all actives have a fitted effect of over 45% in size
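ATM-like activity read as KAP-1 phosphorylation via AlphaLISA donor/acceptor antibody pairs after lysis and 6 hr at 25C. Cells were ATM-null patient fibroblasts (F2112, hTERT), dosed 60 min, then exposed to the DSB inducer NCS for 30 min.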
CCT chaperon mod: changes cytosolic chaperonin activity; AID 651819; purified chaperonin ATPase assay, HTRF ADP detection, 30 min; 360,000 tested, 0.3% active; activity change, % (test concentration not listed), hits read low; in the data active = activity change below about -30%; also: % is scaled to controls: 0 for no effect and ±100 for the full control effect
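ATPase activity: ADP formed was measured by HTRF Transcreener (665/615 nm ratio) after 30 min at 37 deg C with 10 uM ATP. Compounds screened at one 76 uM concentration against 40 or 20 nM TRiC in Tris pH 7.4/KCl/MgCl2/DTT buffer.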
MmCpn inh: M. maripaludis TRiC chaperonin inhibition; purified Mm-Cpn ATPase, ADP Transcreener TR-FRET; Potency, µM (titrated, usually from 76.9 µM), for inactives: at the highest dose activity, negative = inhibition, actives largely listed as inhibitors; 330,000 tested, 0.031% active; also: potency is read from the fitted curve at half-maximal effect; % is scaled to controls: 0 for no effect and ±100 for the full control effect; nearly all actives have a fitted effect of over 80% in size
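ATPase turnover read by TR-FRET ADP competition (Eu cryptate antibody/ADP-d2, 665/590 nm): 10uM ATP final, 25nM Mm-CPN final, 30 min 37degC after 10-min compound preincubation, pH 7.4 Tris/KCl/MgCl2/DTT buffer.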
BRCA1 expr act: BRCA1 expression activation; MCF7-BRCA1-FFLuc reporter, luminescence, 48 h; response scale: scaled: vehicle 0%, 10 µM genistein 100%; Potency, µM (highest dose often 46.1 µM), inactives show at the highest dose activation, actives largely listed as activators; 380,000 tested, 1.1% active; also: potency is read from the fitted curve at half-maximal effect; nearly all actives have a fitted effect of over 80% in size
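MCF7 cells carrying a BRCA1-firefly luciferase reporter (2000 cells/well, phenol-red free MEM) were attached for 2 h at 37 °C, then given compounds for 48 h. Luminescence was read 15 min after luciferase reagent; activity normalized to genistein (10 microM) and DMSO.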
Starred values were filed as active, the others as inactive; i = inactive; ? = inconclusive; . = no result shown; [ ] = another dose, or the depositor's remark. Unless noted, calls follow the shape of the dose curve; as a rule, active = well fitted curve in the direction sought with a large enough effect; inconclusive = small, poorly fitted or top-dose-only effect, or another doubt; inactive = no such curve, though single readings can be large; an effect the other way counts as inactive or inconclusive.

SMILES	Akt phos inh	AT treatment	CCT chaperon mod	MmCpn inh	BRCA1 expr act
CC(C)(C)C1=Nn2c(nnc2-c2ccccc2F)SC1	i	6%	-2	0%	-7%
CCc1ccccc1N(CC(=O)N1CCCC1)S(C)(=O)=O	i	8%	-1	2%	1%
COc1cc(NC(=O)CC(C)C)ccc1NC(=O)c1ccco1	i	.	-7	.	7.9µM*
Cc1ccc(-n2ncc3c(Nc4cccc(C)c4)ncnc32)cc1	.	.	.	.	2.8µM*
CCCOc1ccc(C(=O)OCCN2CCCCC2)c(O)c1	i	.	0	.	8%
COc1ccc(-c2cc3nc4ccccc4n3c(N)c2C#N)cc1	i	10%	-2	-1%	4µM*
CC(C)c1ccc(Oc2cccc(C(=O)/C(C#N)=C/N(C)C)c2)cc1	i	2%	1	-3%	49%
CN(C)c1c(Br)cc(C=O)cc1Br	.	.	.	.	12%
Oc1ccc(/C=N/Nc2ccc(C(F)(F)F)cn2)cc1	i	15%	0	-2%	6.3µM*
Cc1ccc(/C=N/NC(=O)c2ccncc2)o1	i	-4%	-1	-2%	-18%
O=c1c2ccccc2sc2ccc(C#CC3(O)CCCCC3)cc12	i	.	-2	.	-61%
CCC(=O)N1CCN(c2ccccc2NC(=O)Cc2ccc(Cl)cc2)CC1	i	2%	-6	3%	-8%
COCCNC(=O)CCn1c(=O)oc2ccccc21	-109%*	-2%	-2	1%	0%
Cc1cccc(C(=O)OCC(=O)c2ccc3c(c2)OCCO3)c1O	i	9%	1	0%	6.3µM*
C[C@H]1CNC(=O)c2c(C(=O)NC3CCN(C(=O)OC(C)(C)C)CC3)ncn21	i	.	1	.	12%
C[C@@H](NCCCn1ccc(NC(=O)OCc2ccccc2)nc1=O)c1cccc2ccccc12	i	.	-1	.	0%
NS(=O)(=O)c1ccc(CNC(=O)Cc2ccsc2)cc1	i	.	-5	.	-5%
O=C(CNC(=O)c1ccc(Br)cc1)NC1CC1	i	0%	-3	0%	-2%
CCc1ccc(NC(=O)CSc2nc(=O)n3cc(C)ccc3n2)cc1	i	-1%	-5	1%	13%
O=C(NCCCNC(=O)c1c(F)cccc1F)c1c(F)cccc1F	i	-9%	-78*	-11%	8%
CCCCNc1c(-c2ccc(OC)c(SC3CCCCC3)c2)nc2cc(C)ccn12	i	32µM*	-1	-4%	-74%
O=C1CCN(C(=O)Nc2cccc(Cl)c2)N1	-120%*	-4%	-2	0%	-1%
Cc1nn(-c2ccc(Cl)nn2)c(=O)c2ccccc12	i	-1%	1	2%	11µM*
Cc1cccc(-n2ncc3c(NCCCN4CCCC4=O)ncnc32)c1	-106%*	10%	1	-7%	53%
C=CC(=O)N1CCC[C@@H](n2nc(-c3ccc(Oc4ccccc4)cc3)c3c(N)ncnc32)C1	.	.	.	.	-65%[92.2 µM]
SMILES	Akt phos inh	AT treatment	CCT chaperon mod	MmCpn inh	BRCA1 expr act
COC(=O)c1c(-c2ccc(S(C)(=O)=O)cc2)sc2cc(OC)ccc12	i	25%	1	35µM*	6.3µM*
COC(=O)CN1C(=O)[C@H]2[C@@H](C3CC3)N3C(=O)CN(Cc4ccccn4)C(=O)[C@@]3(Cc3ccccc3)[C@H]2C1=O	i	2%	-40*	2%	14%
C=CCOc1ccc(C(=O)/C=C2/C(=O)Nc3ccccc32)cc1	i	-14%	-45*	-2%	-9%
CN(C)/N=C/c1ccc(OS(=O)(=O)c2ccccc2)cc1	i	6%	-1	-2%	10µM*
Cc1cc(Cl)ccc1OCC(=O)NNC(=O)c1ccco1	i	-18%	-39*	2%	53%
O=C(COc1ccc2c(c1)OCO2)Nc1nccs1	i	1%	1	1%	3.2µM*
CCC(C(=O)Nc1cc(OC)ccc1OC)n1nc(-c2ccccc2)c2c(c1=O)CCCC2 (stereo not given)	.	.	.	.	-20%
COc1ccc2c(c1)CC/C2=N\OC(=O)c1ccccc1C	i	11%	-2	-2%	11µM*
COc1ccc(OC)c(NC(=O)Cn2cc(C(=O)c3ccc(Cl)cc3)c(=O)c3cc(OC)ccc32)c1	.	.	.	.	14%
COCCNC(=O)c1nn2c(C(F)(F)F)cc(-c3ccccc3)nc2c1Br	i	.	-1	.	-8%
CN1c2ccccc2SC2C(c3ccccc3)=NOC21 (stereo not given)	i	.	-3	.	6%
Nc1nc(CSc2ncccn2)nc(Nc2ccccc2)n1	i	-3%	2	2%	4µM*
O=C(c1ccc(F)cc1)C1CCN(C(=O)Nc2ccc(F)cc2)CC1	i	-4%	-34*	3%	-30%
Cc1ccc(-c2nnc3ccc(SCC(=O)OCc4ccccc4)nn23)cc1	.	.	.	.	-6%
Nc1nnc(SC2CC(=O)N(c3ccccc3)C2=O)s1 (stereo not given)	i	.	-97*	0%	-12%
CC1(C(=O)OCC(=O)c2c[nH]c3ccccc23)CC1(Cl)Cl (stereo not given)	i	-3%	-2	0%	8.9µM*
COc1cc(-c2nc(-c3ccccn3)no2)cc(OC)c1OC	i	5%	-2	1%	7.9µM*
Cc1ccccc1-c1cnn(-c2cccc([N+](=O)[O-])c2)c1N	i	-4%	1	1%	24%
O=C(NCCc1ccccc1)c1ccc(Br)o1	i	1%	-2	-1%	7.1µM*
O=C(N1CCCCC1)N1CCN(S(=O)(=O)c2ccccc2)CC1	i	0%	-3	-7%	13%
Cc1ccc(NC(=O)N2CCCCCC2)cc1	i	-2%	-2	-4%	7.9µM*
CC1CCCCN1C(=O)CSc1nnc(-c2ccco2)o1 (stereo not given)	i	1%	-3	0%	3.2µM*
O=C(NCc1ccc(F)cc1)Nc1ccccc1	i	2%	-1	-1%	10µM*
CCC(=O)N/C(N)=N/c1nc2ccccc2o1	i	3%	-1	-6%	2µM*
O=S(=O)(NC(CO)Cc1ccccc1)c1ccc(Br)cc1F (stereo not given)	i	.	1	.	2%
SMILES	Akt phos inh	AT treatment	CCT chaperon mod	MmCpn inh	BRCA1 expr act
O=C(c1cccs1)N1CCN(S(=O)(=O)c2cccc(Cl)c2Cl)CC1	i	2%	1	3%	-8%
Cc1ccc(NC(=O)C(=O)NC2CCCCC2)cc1	i	.	-1	-2%	1.3µM*
CCCn1nc(NC(=O)c2ccncc2)c2cc3ccccc3nc21	i	13%	1	-1%	-11%
CN(C)c1ncccc1-c1nc2ccccc2s1	i	14%	2	?	36%
Cc1cc(C(=O)CSc2nnc(-c3ccccc3)n2Cc2ccc3c(c2)OCO3)c(C)n1C	i	-3%	0	1%	-12%
Cc1cc(/C=C2\SC(=S)NC2=O)c(C)n1C1CC1	i	-9%	-3	1%	13µM*
C=CCn1c(SCC(=O)NCc2ccco2)nnc1-c1cccc(N(C)C)c1	.	.	.	.	4%
O=C(Nc1cccc(-c2ccc(N3CCOCC3)nn2)c1)c1cccc(Cl)c1	i	.	0	.	7.1µM*

Source: PubChem
